Structures can show the parent of a compound that is named as a salt.
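Wherever MALAT1 nuclear FISH intensity, robust Z-score vs DMSO is given: High-content confocal imaging of branched-DNA amplified FISH in 384-well plates, Hoechst-defined nuclei, score is well value minus plate DMSO median over DMSO robust SD, four wells per compound.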
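Wherever nuclear count per well, robust Z-score vs DMSO is given: Hoechst-stained nuclei counted by automated confocal imaging of four fields per well in 384-well plates, with the robust Z-score based on the per-plate DMSO median and robust SD.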

The subject of one test is HeLa. Kind of test: nuclear count per well, robust Z-score vs DMSO; higher = more cells (less toxicity). The following applies: 10 µM; 6 h.
Regarding `C#C[C@]1(O)CC[C@H]2[C@@H]3CCC4=CCCC[C@@H]4[C@H]3C(=C)C[C@@]21CC` [Desogestrel], the “nuclear count per well” value was 0.13.
Take `CC(=O)O[C@]1(C(C)=O)CC[C@H]2[C@@H]3C[C@H](C)C4=CC(=O)CC[C@]4(C)[C@H]3CC[C@@]21C` [Medroxyprogesterone Acetate]: the “nuclear count per well” value is -0.704.
As to `O=C1[C@H](CC[C@H](O)c2ccc(F)cc2)[C@@H](c2ccc(O)cc2)N1c1ccc(F)cc1` [Ezetimibe], the “nuclear count per well” value was -0.602.
The same measure, in the same setting: as for `O=c1n(CCCN2CCN(c3cccc(Cl)c3)CC2)nc2ccccn12`, the figure is 1; as for `CCN(CC)CCOc1ccc(C(=C(Cl)c2ccccc2)c2ccccc2)cc1` [Clomiphene citrate salt], 1.23; as for `C[C@]12C=CC(=O)C=C1CC[C@@H]1[C@@H]2C(=O)C[C@@]2(C)[C@H]1CC[C@]2(O)C(=O)CO` [Prednisone], -0.276.
Same read-out and setting: as for `O=C(O)/C(S)=C/c1ccc(I)cc1`, the figure is -1.84; as for `COc1ccc2[nH]c([S+]([O-])Cc3ncc(C)c(OC)c3C)nc2c1` (stereo unspecified) [Omeprazole], -0.664; as for `CCC1(C)CC(=O)NC1=O` (stereo unspecified) [Ethosuximide], 0.19.
On the same count and under the same terms, as for `CCCCC/C=C\C\C=C/C=C/C=C/[C@@H](SC[C@H](N)C(=O)NCC(=O)O)[C@@H](O)CCCC(=O)O` [Leukotriene D4], the figure is -1.32; as for `CC/C=C\C/C=C\C/C=C\C/C=C\C/C=C\CCCCCC(=O)O` [Docosapentaenoic acid], 0.0369.
For `CC(C)[C@@H]1NC(=O)[C@H](Cc2ccccc2)NC(=O)[C@@H](CC(=O)O)NC(=O)CNC(=O)[C@H](CCCN=C(N)N)NC1=O` [Cyclo [Arg-Gly-Asp-D-Phe-Val]], the “nuclear count per well” value is -1.15.
On the same count and under the same terms, under `Cc1c(OCC(F)(F)F)ccnc1C[S+]([O-])c1nc2ccccc2[nH]1` (stereo unspecified) [Lansoprazole] stands -0.132.
On the same count and under the same terms, as for `Nc1cc(N2CCCCC2)nc(N)[n+]1[O-]` [Minoxidil], the figure is 0.407.
On to `CC[C@@]1(O)C(=O)OCc2c1cc1n(c2=O)Cc2cc3c(CN(C)C)c(O)ccc3nc2-1`, for which the “nuclear count per well” value is -4.07.
Consider `CCCCc1nc(Cl)c(CO)n1Cc1ccc(-c2ccccc2-c2nnn[nH]2)cc1` [Losartan Potassium], for which the “nuclear count per well” value stood at 0.214.
The same measure, in the same setting: as for `CC(C)NCC(O)COc1ccc(CC(N)=O)cc1` (stereo unspecified), the figure is 0.069; as for `CN(C)CCCOc1nn(Cc2ccccc2)c2ccccc12` [Benzydamine hydrochloride], -1.28; as for `N#CC(=C(/N)Sc1ccccc1N)/C(C#N)=C(/N)Sc1ccccc1N`, -0.0841.
On the same count and under the same terms, under `COc1cc2ncnc(Nc3ccc(F)c(Cl)c3)c2cc1OCCCN1CCOCC1` [Gefitinib] stands -1.31; under `CNC(=O)c1cc(Oc2ccc(NC(=O)Nc3ccc(Cl)c(C(F)(F)F)c3)cc2)ccn1` [Sorafenib], -0.0278.
Same read-out and setting: as for `CCCCC/C=C\C\C=C/C=C/C=C/CC(=O)CCCC(=O)O` [5-Ketoeicosatetraenoic acid], the figure is -0.142; as for `C=CC(N)CCC(=O)O` (stereo unspecified) [Vigabatrin], 0.0325.
Turning to `CNC(C)C1CCC(N)C(OC2C(N)CC(N)C(OC3OCC(C)(O)C(NC)C3O)C2O)O1` (stereo unspecified) [Gentamicin], the “nuclear count per well” value worked out at 0.347.
As for `Nc1ccn([C@@H]2CS[C@H](CO)O2)c(=O)n1` [Lamivudine], the “nuclear count per well” value came out at 0.0223.
The same measure, in the same setting: under `Cc1nnc(C(=O)NC(C)(C)c2nc(C(=O)NCc3ccc(F)cc3)c(O)c(=O)n2C)o1` [Raltegravir] stands -0.298; under `CC(C)[C@H](N)C(=O)OCC(CO)OCn1cnc2c(=O)nc(N)[nH]c21` (stereo partly specified), -0.387.
Take `CCCCCC(O)c1cccc(OCc2ccc3ccccc3n2)c1` (stereo unspecified): the “nuclear count per well” value was -0.368.
The same measure, in the same setting: as for `CC(C)CCN1c2nc(Nc3cc(F)c(O)c(F)c3)ncc2N(C)C(=O)C1C` (stereo unspecified), the figure is 1.03; as for `COC(c1ccccc1)(c1ccccc1)[C@H](Oc1nc(C)cc(C)n1)C(=O)O` [Ambrisentan], 0.666.
On the same count and under the same terms, under `C=CC1=C(C(=O)O)N2C(=O)[C@@H](NC(=O)/C(=N\O)c3csc(N)n3)[C@H]2SC1` [Cefdinir] stands 1.25; under `CC/C(=C(\c1ccccc1)c1ccc(OCCN(C)C)cc1)c1ccccc1` [Tamoxifen citrate], -0.415.
On the same count and under the same terms, under `C[C@H]1COC2=C1C(=O)C(=O)c1c2ccc2c1CCCC2(C)C` [Cryptotanshinone] stands -1.07; under `O=C1O[C@H](CO)[C@@H](O)[C@H](O)[C@H]1O`, -0.496.
Regarding `CCCCC[C@H](O)/C=C/[C@H]1C(=O)C[C@H](O)[C@@H]1C/C=C\CCCC(=O)O` [Prostaglandin  D2], the “nuclear count per well” value was -0.144.
Same read-out and setting: as for `O=C(O)COCCN1CCN(C(c2ccccc2)c2ccc(Cl)cc2)CC1` (stereo unspecified) [Cetirizine HCl], the figure is 0.123.
`O=C(NN=Cc1ccccc1O)c1ccc(O)c(O)c1`: the “nuclear count per well” value was -0.101.
Same read-out and setting: under `CCCCOc1cc(CC2CNC(=O)N2)ccc1OC` (stereo unspecified) stands 0.226; under `COC(C)(C)CCCC(C)C/C=C/C(C)=C/C(=O)O` (stereo unspecified) [Methoprene acid], -0.753.
On the same count and under the same terms, as for `O=C1O[C@H]([C@@H](O)CO)C(O)=C1O` [Ascorbic acid], the figure is -0.378.

In another test the test system is HeLa. Kind of test: MALAT1 nuclear FISH intensity, robust Z-score vs DMSO; higher = more nuclear MALAT1 lncRNA, active = -3 or less. The following applies: 10 µM; 6 h.
For the molecule `C#C[C@]1(O)CC[C@H]2[C@@H]3CCC4=CCCC[C@@H]4[C@H]3C(=C)C[C@@]21CC` [Desogestrel], the “MALAT1 nuclear FISH intensity” value is -0.0225 (inactive).
On the same count and under the same terms, as for `CC(=O)O[C@]1(C(C)=O)CC[C@H]2[C@@H]3C[C@H](C)C4=CC(=O)CC[C@]4(C)[C@H]3CC[C@@]21C` [Medroxyprogesterone Acetate], the figure is -0.607 (inactive); as for `O=C1[C@H](CC[C@H](O)c2ccc(F)cc2)[C@@H](c2ccc(O)cc2)N1c1ccc(F)cc1` [Ezetimibe], -0.312 (inactive); as for `O=c1n(CCCN2CCN(c3cccc(Cl)c3)CC2)nc2ccccn12`, 1.67 (inactive).
Same read-out and setting: as for `CCN(CC)CCOc1ccc(C(=C(Cl)c2ccccc2)c2ccccc2)cc1` [Clomiphene citrate salt], the figure is 1.13 (inactive).
On the same count and under the same terms, under `C[C@]12C=CC(=O)C=C1CC[C@@H]1[C@@H]2C(=O)C[C@@]2(C)[C@H]1CC[C@]2(O)C(=O)CO` [Prednisone] stands -0.916 (inactive).
As to `O=C(O)/C(S)=C/c1ccc(I)cc1`, the “MALAT1 nuclear FISH intensity” value is 1.13 (inactive).
In the case of `COc1ccc2[nH]c([S+]([O-])Cc3ncc(C)c(OC)c3C)nc2c1` (stereo unspecified) [Omeprazole], the “MALAT1 nuclear FISH intensity” value was 0.765 (inactive).
The same measure, in the same setting: as for `CCC1(C)CC(=O)NC1=O` (stereo unspecified) [Ethosuximide], the figure is -0.224 (inactive).
In the case of `CCCCC/C=C\C\C=C/C=C/C=C/[C@@H](SC[C@H](N)C(=O)NCC(=O)O)[C@@H](O)CCCC(=O)O` [Leukotriene D4], the “MALAT1 nuclear FISH intensity” value is 0.618 (inactive).
Still for that read-out and setting: under `CC/C=C\C/C=C\C/C=C\C/C=C\C/C=C\CCCCCC(=O)O` [Docosapentaenoic acid] stands -0.155 (inactive); under `CC(C)[C@@H]1NC(=O)[C@H](Cc2ccccc2)NC(=O)[C@@H](CC(=O)O)NC(=O)CNC(=O)[C@H](CCCN=C(N)N)NC1=O` [Cyclo [Arg-Gly-Asp-D-Phe-Val]], -1.55 (inactive).
Same read-out and setting: as for `Cc1c(OCC(F)(F)F)ccnc1C[S+]([O-])c1nc2ccccc2[nH]1` (stereo unspecified) [Lansoprazole], the figure is 0.387 (inactive); as for `Nc1cc(N2CCCCC2)nc(N)[n+]1[O-]` [Minoxidil], -0.0516 (inactive); as for `CC[C@@]1(O)C(=O)OCc2c1cc1n(c2=O)Cc2cc3c(CN(C)C)c(O)ccc3nc2-1`, -2.83 (inactive).
With `CCCCc1nc(Cl)c(CO)n1Cc1ccc(-c2ccccc2-c2nnn[nH]2)cc1` [Losartan Potassium], the “MALAT1 nuclear FISH intensity” value was 0.206 (inactive).
On the same count and under the same terms, under `CC(C)NCC(O)COc1ccc(CC(N)=O)cc1` (stereo unspecified) stands -0.232 (inactive).
The same measure, in the same setting: as for `CN(C)CCCOc1nn(Cc2ccccc2)c2ccccc12` [Benzydamine hydrochloride], the figure is -0.28 (inactive); as for `N#CC(=C(/N)Sc1ccccc1N)/C(C#N)=C(/N)Sc1ccccc1N`, 2.18 (inactive); as for `COc1cc2ncnc(Nc3ccc(F)c(Cl)c3)c2cc1OCCCN1CCOCC1` [Gefitinib], -0.291 (inactive).
On the same count and under the same terms, under `CNC(=O)c1cc(Oc2ccc(NC(=O)Nc3ccc(Cl)c(C(F)(F)F)c3)cc2)ccn1` [Sorafenib] stands -0.772 (inactive).
Take `CCCCC/C=C\C\C=C/C=C/C=C/CC(=O)CCCC(=O)O` [5-Ketoeicosatetraenoic acid]: the “MALAT1 nuclear FISH intensity” value is -1.29 (inactive).
Still for that read-out and setting: under `C=CC(N)CCC(=O)O` (stereo unspecified) [Vigabatrin] stands -0.56 (inactive); under `CNC(C)C1CCC(N)C(OC2C(N)CC(N)C(OC3OCC(C)(O)C(NC)C3O)C2O)O1` (stereo unspecified) [Gentamicin], -0.365 (inactive); under `Nc1ccn([C@@H]2CS[C@H](CO)O2)c(=O)n1` [Lamivudine], -0.384 (inactive).
The same measure, in the same setting: under `Cc1nnc(C(=O)NC(C)(C)c2nc(C(=O)NCc3ccc(F)cc3)c(O)c(=O)n2C)o1` [Raltegravir] stands -2.1 (inactive); under `CC(C)[C@H](N)C(=O)OCC(CO)OCn1cnc2c(=O)nc(N)[nH]c21` (stereo partly specified), -0.522 (inactive).
As to `CCCCCC(O)c1cccc(OCc2ccc3ccccc3n2)c1` (stereo unspecified), the “MALAT1 nuclear FISH intensity” value is -0.109 (inactive).
With `CC(C)CCN1c2nc(Nc3cc(F)c(O)c(F)c3)ncc2N(C)C(=O)C1C` (stereo unspecified), the “MALAT1 nuclear FISH intensity” value is 0.586 (inactive).
Turning to `COC(c1ccccc1)(c1ccccc1)[C@H](Oc1nc(C)cc(C)n1)C(=O)O` [Ambrisentan], the “MALAT1 nuclear FISH intensity” value is -1.3 (inactive).
On the same count and under the same terms, as for `C=CC1=C(C(=O)O)N2C(=O)[C@@H](NC(=O)/C(=N\O)c3csc(N)n3)[C@H]2SC1` [Cefdinir], the figure is -0.0396 (inactive).
As to `CC/C(=C(\c1ccccc1)c1ccc(OCCN(C)C)cc1)c1ccccc1` [Tamoxifen citrate], the “MALAT1 nuclear FISH intensity” value was 1.26 (inactive).
The same measure, in the same setting: as for `C[C@H]1COC2=C1C(=O)C(=O)c1c2ccc2c1CCCC2(C)C` [Cryptotanshinone], the figure is -0.131 (inactive).
Same read-out and setting: as for `O=C1O[C@H](CO)[C@@H](O)[C@H](O)[C@H]1O`, the figure is 0.649 (inactive).
Still for that read-out and setting: under `CCCCC[C@H](O)/C=C/[C@H]1C(=O)C[C@H](O)[C@@H]1C/C=C\CCCC(=O)O` [Prostaglandin  D2] stands 0.0927 (inactive); under `O=C(O)COCCN1CCN(C(c2ccccc2)c2ccc(Cl)cc2)CC1` (stereo unspecified) [Cetirizine HCl], 1.45 (inactive).

Values taken from the supplement of paper PMC9844399.
